Assay [1] in a line: Cell Viability - Mesenchymal (AID 546).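 Also: cells exposed to compound for 40 hours before reading.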 Also: potency is read from the fitted curve at half-maximal effect. Conditions: mesenchymal cells viability, qHTS; activity change, negative = cytotoxicity: at 91.7 µM (top of the series). In outline:
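Human kidney mesenchymal cells from normal renal glomeruli, 1000 cells/well, rested 5 hr at 37 °C, then treated 40 hr at 37 °C in complete medium. Cellular ATP read by CellTiter-Glo luminescence; AC50 from Hill-equation fits.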
A general note: qHTS replaces the single test concentration by a dilution series.

The nature of assay [2]: Cellular Toxicity (caspase-3) Mesangial (AID 660).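 Also: cells exposed to compound for 16 h before the caspase read.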 Conditions: mesangial cells, normalized: DMSO 0%, 100 µM tamoxifen 100%; at 91.7 µM (top of the series). In outline: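 Human renal glomerular mesangial cells (1000/well) were treated with compounds for 16 h at 37 °C in complete medium, then caspase 3/7 activity was read by Caspase-Glo luminescence. Data were normalized to DMSO and 100 uM tamoxifen; AC50 from Hill fits.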

Assay [3] in a line: Cellular Toxicity (caspase-3) SK-N-SH (AID 661).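 Also: 0% = DMSO basal and 100% = 10 µM staurosporine.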 The following applies: SK-N-SH caspase-3 activation, qHTS; caspase-3 activation: at 91.7 µM (top of the series), DMSO as zero, staurosporine as full. In a few lines:
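SK-N-SH human neuroblastoma cells (1500/well) were treated with compounds for 16 hr at 37 °C in complete medium; caspase 3/7 activity was read by Caspase-Glo luminescence. AC50 came from Hill fits of data normalized to DMSO and 10 uM staurosporine.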

Assay [4] can be described thus: Cell Viability - LYMP2-001 (AID 921). Also: nearly all actives have a fitted effect of over 70% in size. Also: potency is read from the fitted curve at half-maximal effect. In outline:
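Human lymphoblastoid LYMP2-001 cells, 2500 per well, in complete medium, treated 24 h at 37 C. Viability from cellular ATP by CellTiter-Glo luminescence; AC50 from Hill-equation fits of qHTS concentration-response.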

The nature of assay [5]: MultiTox-Fluor Cytotoxicity Assay - LYMP1-002 - Live Cells (AID 955). Also: potency is read from the fitted curve at half-maximal effect. In a few lines:
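Human lymphoblastoid LYMP1-002 cells, 2500/well in complete medium, rested 5 hr at 37 C, then exposed to compounds for 16 hr at 37 C. Live-cell protease cleavage of GF-AFC read by fluorescence (Ex/Em 405/510) after 60 min at room temperature; AC50 from Hill fits.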

Assay [6] is described as follows: MultiTox-Fluor Cytotoxicity Assay - LYMP1-003 - Live Cells (AID 962). Also: potency is read from the fitted curve at half-maximal effect. In outline: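 LYMP1-003 human lymphoblastoid cells (2500/well) in complete medium were preincubated 5 hr at 37 C, then exposed to compounds for 16 hr at 37 C. Live-cell protease cleavage of GF-AFC read by fluorescence (Ex/Em 405/510); AC50 from Hill fits.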
The nature of assay [7]: Cell Viability - LYMP2-003 (AID 965).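 Also: cells exposed to compounds for 24 h before reading; nearly all actives have a fitted effect of over 50% in size.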 Also: potency is read from the fitted curve at half-maximal effect.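 As to activity change, negative = cytotoxicity: 0% = DMSO only and full effect = 92 µM tetraoctylammonium bromide.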 In outline:
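Human lymphoblastoid LYMP2-003 cells, 2500/well, exposed to compounds for 24 h at 37 C in complete medium. Viability read as intracellular ATP by CellTiter-Glo luminescence; AC50 from Hill-equation fits of qHTS concentration-response data.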

Assay [8] in a line: Cell Viability - LYMP2-004 (AID 966). Also: nearly all actives have a fitted effect of over 65% in size. Also: potency is read from the fitted curve at half-maximal effect.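 As to activity change, negative = cytotoxicity: plate controls were DMSO only for no effect and tetraoctylammonium bromide control for full effect.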 In outline:
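Human lymphoblastoid cells (2500/well) in complete medium were treated with compounds for 24 hr at 37 C, then intracellular ATP was measured by CellTiter-Glo luminescence. AC50 values came from Hill-equation fits of concentration-response data.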

A short description of assay [9]: Cell Viability - LYMP2-011 (AID 969). Also: nearly all actives have a fitted effect of over 60% in size. Also: potency is read from the fitted curve at half-maximal effect. In outline: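 Human lymphoblastoid cells (2500/well) were plated in complete medium, preincubated 5 hr at 37 C, then exposed to compounds for 24 hr at 37 C. Intracellular ATP was read by CellTiter-Glo luminescence, and AC50 came from Hill-equation concentration-response fits.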
The nature of assay [10]: Cell Viability - LYMP2-015 (AID 971). Also: nearly all actives have a fitted effect of over 55% in size. Also: potency is read from the fitted curve at half-maximal effect. In outline: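 Human lymphoblastoid cells (2500/well) in complete medium were preincubated 5 hr at 37 C, then compound-treated 24 hr at 37 C. Intracellular ATP was read by CellTiter-Glo luminescence after 30 min at room temperature; AC50 came from Hill-equation concentration-response fits.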
Assay [11] can be described thus: Cell Viability - LYMP2-019 (AID 973). Also: nearly all actives have a fitted effect of over 55% in size. Also: potency is read from the fitted curve at half-maximal effect.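 As to activity change, negative = cytotoxicity: 0% = DMSO alone and full effect = 92 µM tetraoctylammonium bromide.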 In a few lines:
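Human lymphoblastoid cells were seeded at 2500 cells/well, preincubated 5 hr at 37 C, then exposed to compounds for 24 hr at 37 C in complete medium. Intracellular ATP was measured by CellTiter-Glo luminescence; AC50 from Hill fits.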

A short description of assay [12]: Cell Viability - LYMP2-021 (AID 974).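 Also: compound exposure lasts 24 hours at 37 °C; nearly all actives have a fitted effect of over 55% in size.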 Also: potency is read from the fitted curve at half-maximal effect. As to activity change, negative = cytotoxicity: % is scaled to controls: 0 for no effect and ±100 for the full control effect. In a few lines:
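Human lymphoblastoid cells (2500/well) were preincubated 5 hr at 37 C, then exposed to compounds for 24 hr at 37 C in complete medium. Intracellular ATP was read by CellTiter-Glo luminescence; AC50 came from Hill-equation fits of concentration-response data.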

A short description of assay [13]: Cell Viability - LYMP2-023 (AID 975). Also: nearly all actives have a fitted effect of over 55% in size. Also: potency is read from the fitted curve at half-maximal effect.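 As to activity change, negative = cytotoxicity: cellular ATP measured by luciferase luminescence as viability proxy; plate controls were DMSO only for no effect and 92 µM tetraoctylammonium bromide control for full effect.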 In outline: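 Human lymphoblastoid cells (2500/well) were preincubated 5 hr at 37 C, then exposed to compounds for 24 hr at 37 C in complete medium. Cellular ATP was read by CellTiter-Glo luminescence, and AC50 came from Hill-equation fits.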
A short description of assay [14]: Cell Viability - LYMP2-002 (AID 977).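 Also: compound exposure lasted 24 h at 37 °C.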 Also: potency is read from the fitted curve at half-maximal effect. In a few lines: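 Human lymphoblastoid LYMP2-002 cells, 2500 per well, exposed to compounds for 24 h at 37 C in complete medium; viability read as intracellular ATP by CellTiter-Glo luminescence, AC50 from Hill fits.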
The nature of assay [15]: Cell Viability - LYMP2-008 (AID 980). Also: nearly all actives have a fitted effect of over 60% in size. Also: potency is read from the fitted curve at half-maximal effect. As to activity change, negative = cytotoxicity: % is scaled to controls: 0 for no effect and ±100 for the full control effect. In outline:
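Human lymphoblastoid cells (2500/well) were plated, held 5 hr at 37 C, then exposed to compounds for 24 hr at 37 C in complete medium. Intracellular ATP was read by CellTiter-Glo luminescence; AC50 from Hill-fitted concentration-response.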

A short description of assay [16]: Cell Viability - LYMP2-016 (AID 984). Also: nearly all actives have a fitted effect of over 55% in size. Also: potency is read from the fitted curve at half-maximal effect. As to activity change, negative = cytotoxicity: % is scaled to controls: 0 for no effect and ±100 for the full control effect. In outline: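 Human lymphoblastoid LYMP2-016 cells, 2500 per well, treated with compounds for 24 h at 37 C. Viability read as intracellular ATP by CellTiter-Glo luminescence after 30 min at room temperature; AC50 from Hill fits of concentration-response.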
Assay [17] is described as follows: Cell Viability - LYMP2-018 (AID 985).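 Also: compound exposure lasted 24 hr at 37 °C; nearly all actives have a fitted effect of over 50% in size.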 Also: potency is read from the fitted curve at half-maximal effect.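 As to activity change, negative = cytotoxicity: plate controls were DMSO only for no effect and tetraoctylammonium bromide at 92 µM for full effect.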 In outline: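 Human lymphoblastoid cells (2500/well) were pre-incubated 5 hr at 37 C, then exposed to compounds for 24 hr at 37 C in complete medium. Viability was read as intracellular ATP by CellTiter-Glo luminescence; AC50 values came from Hill-equation fits.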
Assay [18] is described as follows: Cell Viability - LYMP2-020 (AID 986). Also: nearly all actives have a fitted effect of over 55% in size. Also: potency is read from the fitted curve at half-maximal effect. In a few lines:
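Human lymphoblastoid cells, 2500/well, were pre-incubated 5 hr at 37 C, then exposed to compounds for 24 hr at 37 C in complete medium. Intracellular ATP was read by CellTiter-Glo luminescence, and AC50 was derived by Hill fitting of concentration-response data.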

Assay [19] in a line: Cell Viability - LYMP2-022 (AID 987). Also: nearly all actives have a fitted effect of over 55% in size. Also: potency is read from the fitted curve at half-maximal effect. In outline:
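Human lymphoblastoid cells, 2500/well, preincubated 5 hr at 37 C, then exposed to compounds over a concentration range for 24 hr at 37 C in complete medium. Viability read as intracellular ATP by CellTiter-Glo luminescence after 30 min at room temperature; AC50 from Hill fits.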

The nature of assay [20]: Cell Viability - LYMP2-024 (AID 988). Also: nearly all actives have a fitted effect of over 60% in size. Also: potency is read from the fitted curve at half-maximal effect.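 As to activity change, negative = cytotoxicity: plate controls were DMSO only for no effect and 92 µM tetraoctylammonium bromide for full effect.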 In outline: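 Human lymphoblastoid cells (2500/well) in complete medium were preincubated 5 hr at 37 C, then exposed to compounds for 24 hr at 37 C. Intracellular ATP was read by CellTiter-Glo luminescence; AC50 from Hill-equation fits of concentration-response data.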

Where “and” joins values, the source holds several entries; their conditions need not be identical. Equal values may be shown once. Unmarked numbers belong to inactive results. Records with an inconclusive call do not appear. Calls of active or inactive are those of the source. Calls follow the shape of the dose curve; as a rule, active = well fitted curve in the direction sought with a large enough effect; inconclusive = small, poorly fitted or top-dose-only effect, or another doubt; inactive = no such curve, though single readings can be large; an effect the other way counts as inactive or inconclusive.

For `CCCCCC/C(C=O)=C\c1ccccc1`, the Potency result in assay [1], in assay [4], in assay [5], in assay [6], in assay [7] and in assay [8] was “inactive” throughout. Besides, the Potency entry in assay [9], in assay [10], in [11], in assay [12], in assay [13] and in [14] was “inactive” throughout. Also, the Potency result in assay [15], in [16], in assay [17], in [18], in assay [19] and in assay [20] was “inactive” each time. The caspase-3 activation in assay [2] was 1.26%; in assay [3] it was -0.582%.
Regarding `C=CC(=O)OCC(CO)(COC(=O)C=C)COC(=O)C=C`, the activity change, negative = cytotoxicity in [1] was -91.9% (active). Further, in assay [3], the caspase-3 activation was -3.53% (active).
For the molecule `O=C(/C=C/c1ccc(O)c(O)c1)OC1C[C@](O)(C(=O)O)C[C@@H](O)[C@H]1O` (some centres undefined), the Potency entry in [1], in assay [4], in assay [5], in [6], in assay [7] and in assay [8] was “inactive” throughout. The Potency entry in assay [9], in assay [10], in [11], in [12], in assay [13] and in assay [14] was “inactive” throughout. The Potency entry in assay [15], in assay [16], in assay [17], in [18], in [19] and in assay [20] was “inactive” each time. Further, the caspase-3 activation is -0.588% and 1.58% in assay [2]; 0.0888% and -0.0196% in assay [3].
For `CCCCCCCC[N+](CCCCCCCC)(CCCCCCCC)CCCCCCCC`, the Potency in assay [1] was 10 µM (active); in assay [4], 3.98 µM (active); in assay [5], 3.98 µM (active); in assay [6] it was 12.6 µM (active); in [7] it was 10 µM (active); in assay [8] it was 7.94 µM (active). The Potency in [9] is 6.31 µM (active); in assay [10], 7.94 µM (active); in assay [11] it was 7.94 µM (active); in assay [12], 7.94 µM (active); in [13], 7.94 µM (active); in assay [14], 7.94 µM (active). The Potency in assay [15] was 3.98 µM (active); in assay [16], 5.01 µM (active); in [17] it was 5.01 µM (active); in assay [18], 5.01 µM (active); in [19], 3.16 µM (active); in assay [20], 3.98 µM (active).
For the molecule `CN1[C@H]2CC(OC(=O)[C@H](CO)c3ccccc3)C[C@H]1[C@H]1O[C@H]12` (some centres undefined), the Potency result in assay [1], in assay [4], in assay [5], in assay [6], in assay [7] and in [8] was “inactive” in each case. The Potency entry in assay [9], in assay [10], in [11], in assay [12], in assay [13] and in [14] was “inactive” each time. Also, the Potency entry in [15], in assay [16], in assay [17], in assay [18], in assay [19] and in [20] was “inactive” in each case. In addition, the caspase-3 activation in assay [2] was -0.382% and 0.0869%; in assay [3] it was -1.73% and -0.623%.
On to `O=C(OCC(COC(=O)c1ccccc1)(COC(=O)c1ccccc1)COC(=O)c1ccccc1)c1ccccc1`, for which the Potency entry in assay [1], in [4], in [5], in [6], in [7] and in assay [8] was “inactive” in each case. The Potency result in assay [9], in assay [10], in [11], in [12], in [13] and in assay [14] was “inactive” each time. Moreover, the Potency result in assay [15], in assay [16], in assay [17], in assay [18], in assay [19] and in assay [20] was “inactive” throughout. Further, the caspase-3 activation in [2] was -0.308%; in assay [3] it was -0.121%.
On to `Cc1cccc(O)c1C`, for which the Potency result in assay [1], in [4], in assay [5], in assay [6], in assay [7] and in assay [8] was “inactive” throughout. The Potency result in [9], in [10], in assay [11], in [12], in assay [13] and in [14] was “inactive” each time. In addition, the Potency entry in assay [15], in assay [16], in assay [17], in assay [18], in assay [19] and in assay [20] was “inactive” each time. In addition, the caspase-3 activation was -0.758% in assay [2] and -0.783% in assay [3].
On to `Cc1cc(O)c(C(C)(C)C)cc1Sc1cc(C(C)(C)C)c(O)cc1C`, for which the Potency was 15.8 µM (active) in assay [1]; 39.8 µM (active) in [4]; 25.1 µM (active) in assay [5]; 39.8 µM (active) in assay [6]; 31.6 µM (active) in assay [7]; 31.6 µM (active) in assay [8]. For the same molecule, the Potency in assay [9] is 39.8 µM (active); in [10] it was 39.8 µM (active); in assay [11], 39.8 µM (active); in assay [12] it was 31.6 µM (active); in assay [13], 50.1 µM (active); in [14], 31.6 µM (active). For the same molecule, the Potency was 31.6 µM (active) in assay [15]; 50.1 µM (active) in [16]; 50.1 µM (active) in [17]; 31.6 µM (active) in [18]; 31.6 µM (active) in [19]; 39.8 µM (active) in [20]. For the same molecule, in [2], the caspase-3 activation was 140% (active).

The values above are taken from PubChem BioAssay (NCATS).
